In PubChem BioAssay AID1159580 (chemical genetic matrix, 2015):
Out of some 5,500 compounds screened, about 2,000 (36%) were called active. Another 18% or so got no clear call; they are omitted. Cut-off read from the data, not from the text of the source: active = normalized growth mostly below about 0.91 (no sharp cut-off); inconclusive = no clear call, values can overlap the other calls; inactive = mostly above about 0.92. The list shows a part of the results.

Assay: chemical genetic growth profiling, strain panel (AID 1159580);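 note: tested at 20 µM; growth read once vehicle control cultures reached saturation at 30 °C; 1 = growth at the plate median or of vehicle wells; lower values mean less growth of the strain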
Settings: growth OD

Measured: normalized growth

O=C(O)c1ccccc1O
inactive: S. cerevisiae deletion strains, locus YJR066W, strain TOR1, hits give low values 0.951 | S. cerevisiae deletion strains, locus YJR075W, strain HOC1, hits give low values 1.01 | S. cerevisiae deletion strains, locus YKL009W, strain mrt4, hits give low values 1.05 | S. cerevisiae deletion strains, locus YKL068W, hits give low values 0.982 | S. cerevisiae deletion strains, locus YKL085W, strain MDH1 (second series), hits give low values 0.989 | S. cerevisiae deletion strains, locus YKL085W, strain MDH1, hits give low values 0.989 | S. cerevisiae deletion strains, locus YKL160W, strain elf1, hits give low values 0.971 | S. cerevisiae deletion strains, locus YKL190W, strain CNB1, hits give low values 0.998 | S. cerevisiae deletion strains, locus YKR001C, strain vps1, hits give low values 1.02 | S. cerevisiae deletion strains, locus YKR091W, strain srl3, hits give low values 0.99 | S. cerevisiae deletion strains, locus YLL001W, strain dnm1, hits give low values 0.97 | S. cerevisiae deletion strains, locus YLL026W, hits give low values 0.991 | S. cerevisiae deletion strains, locus YLL041C, strain sdh2, hits give low values 0.99 | S. cerevisiae deletion strains, locus YLR027C, strain aat2, hits give low values 0.997 | S. cerevisiae deletion strains, locus YLR039C, strain RIC1, hits give low values 0.978 | S. cerevisiae deletion strains, locus YLR058C, strain SHM2, hits give low values 0.994 | S. cerevisiae deletion strains, locus YLR102C, strain apc9, hits give low values 1.01 | S. cerevisiae deletion strains, locus YLR113W, strain HOG1, hits give low values 0.987 | S. cerevisiae deletion strains, locus YLR221C, strain rsa3, hits give low values 1 | S. cerevisiae deletion strains, locus YLR258W, strain gsy2, hits give low values 0.979 | S. cerevisiae deletion strains, locus YLR262C, strain YPT6 (second series), hits give low values 0.957 | S. cerevisiae deletion strains, locus YLR262C, strain YPT6, hits give low values 0.973 | S. cerevisiae deletion strains, locus YLR268W, strain sec22, hits give low values 1.04 | S. cerevisiae deletion strains, locus YLR320W, strain mms22, hits give low values 1.03 | S. cerevisiae deletion strains, locus YLR330W, strain CHS5, hits give low values 1 | S. cerevisiae deletion strains, locus YLR342W, strain FKS1 (second series), hits give low values 1.01 | S. cerevisiae deletion strains, locus YLR342W, strain FKS1, hits give low values 0.975 | S. cerevisiae deletion strains, locus YLR357W, strain rsc2, hits give low values 0.956 | S. cerevisiae deletion strains, locus YLR370C, strain arc18, hits give low values 0.988 | S. cerevisiae deletion strains, locus YLR371W, strain rom2, hits give low values 1.01 | S. cerevisiae deletion strains, locus YLR384C, strain iki3, hits give low values 0.96 | S. cerevisiae deletion strains, locus YLR418C, strain cdc73, hits give low values 1.01 | S. cerevisiae deletion strains, locus YML016C, strain PPZ1, hits give low values 1 | S. cerevisiae deletion strains, locus YML032C, strain rad52, hits give low values 1.04 | S. cerevisiae deletion strains, locus YML120C, strain ndi1, hits give low values 0.985 | S. cerevisiae deletion strains, locus YML124C, strain tub3, hits give low values 1.01 | S. cerevisiae deletion strains, locus YMR058W, strain fet3, hits give low values 0.998 | S. cerevisiae deletion strains, locus YMR078C, strain ctf18, hits give low values 1.02 | S. cerevisiae deletion strains, locus YMR125W, strain sto1, hits give low values 0.923 | S. cerevisiae deletion strains, locus YMR129W, hits give low values 0.971 | S. cerevisiae deletion strains, locus YMR205C, strain PFK2, hits give low values 0.985 | S. cerevisiae deletion strains, locus YMR223W, strain ubp8, hits give low values 1.02 | S. cerevisiae deletion strains, locus YMR231W, strain pep5, hits give low values 0.976 | S. cerevisiae deletion strains, locus YMR307W, strain GAS1, hits give low values 0.965 | S. cerevisiae deletion strains, locus YNL067W, strain RPL9B, hits give low values 0.998 | S. cerevisiae deletion strains, locus YNL071W, strain lat1, hits give low values 0.986 | S. cerevisiae deletion strains, locus YNL153C, strain GIM3, hits give low values 1.01 | S. cerevisiae deletion strains, locus YNL183C, strain NPR1, hits give low values 0.951 | S. cerevisiae deletion strains, locus YNL209W, strain ssb2, hits give low values 0.968 | S. cerevisiae deletion strains, locus YNL233W, strain BNI4, hits give low values 1 | S. cerevisiae deletion strains, locus YNL248C, strain rpa49, hits give low values 0.958 | S. cerevisiae deletion strains, locus YNL250W, strain rad50, hits give low values 1 | S. cerevisiae deletion strains, locus YNL271C, strain bni1, hits give low values 0.995 | S. cerevisiae deletion strains, locus YNL298W, strain CLA4, hits give low values 1.02 | S. cerevisiae deletion strains, locus YNL307C, strain MCK1, hits give low values 1.02 | S. cerevisiae deletion strains, locus YNL322C, strain KRE1 (second series), hits give low values 0.974 | S. cerevisiae deletion strains, locus YNR049C, strain mso1, hits give low values 0.979 | S. cerevisiae deletion strains, locus YNR052C, strain pop2, hits give low values 1.02 | S. cerevisiae deletion strains, locus YOL006C, strain TOP1, hits give low values 1.09 | S. cerevisiae deletion strains, locus YOL012C, strain htz1 1.01 | S. cerevisiae deletion strains, locus YOL147C, strain pex11, hits give low values 1.01 | S. cerevisiae deletion strains, locus YOR001W, strain rrp6, hits give low values 0.982 | S. cerevisiae deletion strains, locus YOR061W, strain CKA2, hits give low values 0.999 | S. cerevisiae deletion strains, locus YOR069W, strain VPS5, hits give low values 0.993 | S. cerevisiae deletion strains, locus YOR070C, strain gyp1, hits give low values 0.982 | S. cerevisiae deletion strains, locus YOR080W, strain dia2, hits give low values 0.983 | S. cerevisiae deletion strains, locus YOR083W, strain WHI5, hits give low values 0.988 | S. cerevisiae deletion strains, locus YOR106W, strain vam3, hits give low values 0.952 | S. cerevisiae deletion strains, locus YOR136W, strain idh2, hits give low values 1.02 | S. cerevisiae deletion strains, locus YOR144C, strain elg1, hits give low values 1.01 | S. cerevisiae deletion strains, locus YOR184W, strain ser1, hits give low values 1.02 | S. cerevisiae deletion strains, locus YOR231W, strain MKK1, hits give low values 0.98 | S. cerevisiae deletion strains, locus YOR265W, strain rbl2, hits give low values 0.976 | S. cerevisiae deletion strains, locus YOR270C, strain vph1, hits give low values 0.944 | S. cerevisiae deletion strains, locus YOR290C, strain snf2, hits give low values 1 | S. cerevisiae deletion strains, locus YOR316C, strain cot1, hits give low values 1.02 | S. cerevisiae deletion strains, locus YPL051W, strain arl3, hits give low values 0.986 | S. cerevisiae deletion strains, locus YPL078C, strain atp4, hits give low values 0.961 | S. cerevisiae deletion strains, locus YPL106C, strain sse1, hits give low values 0.954 | S. cerevisiae deletion strains, locus YPL240C, strain hsp82, hits give low values 0.976 | S. cerevisiae deletion strains, locus YPL256C, strain CLN2, hits give low values 1.05 | S. cerevisiae deletion strains, locus YPR119W, strain clb2, hits give low values 1.01 | S. cerevisiae deletion strains, locus YPR141C, strain kar3, hits give low values 0.994 | S. cerevisiae deletion strains, locus YPR163C, strain tif3, hits give low values 1.01 | S. cerevisiae deletion strains, locus YPR167C, strain met16, hits give low values 1.01 | S. cerevisiae deletion strains, strain wtn01, hits give low values 1.01 | S. cerevisiae strains, strain wild type, hits give low values 0.999
